Test results reported in PubChem BioAssay (Tox21).
Inconclusive results are not listed. Entries that show only a call come without a potency. Calls of active or inactive are those of the source. Unless noted, the call rests on the fitted dose curve; in most records, active means well fitted curve in the direction sought with a large enough effect in the repeat runs; inconclusive means weak or mixed curves; inactive means no such curve, though single readings can be large; an effect the other way counts as inactive or inconclusive.

Experiments:
[1] = qHTS assay to identify small molecule agonists of H2AX (AID 1224845; active means well fitted activation curve with a large enough effect in the signal ratio in the repeat runs, not every such curve was filed as active; the % refers to the signal ratio; further: potency means the concentration at half of the fitted maximal effect)
Method in brief: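 Phospho-H2AX Ser139 measured by HTRF (ex 320 nm; em 665 and 620 nm) after 24 hr antibody incubation. Compounds, 15 concentrations, 0.76% DMSO, were applied to CHO-K1 cells for 3hr at 37C before lysis.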

[2] = qHTS assay to identify small molecule agonists of the hypoxia (HIF-1) signaling pathway (AID 1224846; active means well fitted activation curve with a large enough effect in the signal ratio in the repeat runs, not every such curve was filed as active; the % refers to the signal ratio)
Method in brief: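 ME-180 HRE-bla reporter cells; compounds in DMSO, 17 h at 37C; read-out beta-lactamase via CCF4-AM FRET.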

[3] = qHTS RealTime-Glo MT Cell Viability Assay in HepG2 cells - 24 hour (AID 1224867); further: nearly all actives have a fitted effect of over 50% in size
Method in brief: (§1)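 Viability was tracked continuously by NanoLuc luminescence from prosubstrate reduced by living HepG2 cells, at successive time points over 40 h of compound exposure. Cells with reagent were preincubated 5 h at 37 °C before compound addition.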

[4] = qHTS RealTime-Glo MT Cell Viability Assay in HEK293 cells - 32 hour (AID 1224868); further: nearly all actives have a fitted effect of over 50% in size; further: potency means the concentration at half of the fitted maximal effect
Method in brief: (§2)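 Viability tracked continuously by luminescence as live cells reduce a prosubstrate for NanoLuc; HEK293 cells preincubated 5 h, compound-treated at 37 C, and read at 0, 8, 16, 24, 32 and 40 h.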

[5] = A CellTox Green Cytotoxicity Assay to monitor cytotoxicity in HEK293 cells - 0 hour (AID 1224869); further: nearly all actives have a fitted effect of over 50% in size
Method in brief: (§3)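 Real-time, in one plate: 600 HEK293 cells/well with dead-cell DNA dye, pinned compound after 5 h, 37 C incubation over 40 h; viable cells give no appreciable fluorescence.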

[6] = qHTS RealTime-Glo MT Cell Viability Assay in HepG2 cells - 40 hour (AID 1224870); further: nearly all actives have a fitted effect of over 50% in size
Method in brief: (§4)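 Real-time viability: cells seeded at 600 per well together with NanoLuc and cell-permeant prosubstrate, compounds added after 5 h incubation. Luminescence tracked at 0, 8, 16, 24, 32 and 40 h of exposure.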

[7] = A CellTox Green Cytotoxicity Assay to monitor cytotoxicity in HEK293 cells - 40 hour (AID 1224871); further: nearly all actives have a fitted effect of over 45% in size
Method in brief: as §3

[8] = qHTS RealTime-Glo MT Cell Viability Assay in HEK293 cells - 16 hour (AID 1224872)
Method in brief: as §2

[9] = qHTS RealTime-Glo MT Cell Viability Assay in HepG2 cells - 8 hour (AID 1224873); further: nearly all actives have a fitted effect of over 55% in size
Method in brief: as §4

[10] = qHTS RealTime-Glo MT Cell Viability Assay in HEK293 cells - 40 hour (AID 1224874); conditions: RealTime-Glo luminescence; max response: stronger effect = lower value; further: nearly all actives have a fitted effect of over 50% in size
Method in brief: (§5)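 Kinetic, non-lysing viability readout. Seed HEK293 (600/well) with reagent, incubate 5 h at 37 C/5% CO2, pin 23 nL compound in DMSO, incubate at 37 C, read luminescence at 0, 8, 16, 24, 32, 40 h.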

[11] = A CellTox Green Cytotoxicity Assay to monitor cytotoxicity in HEK293 cells - 24 hour (AID 1224875); further: nearly all actives have a fitted effect of over 45% in size
Method in brief: as §3

[12] = A CellTox Green Cytotoxicity Assay to monitor cytotoxicity in HepG2 cells - 16 hour (AID 1224876); further: nearly all actives have a fitted effect of over 45% in size
Method in brief: (§6)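 Cytotoxicity was tracked as dead-cell DNA fluorescence in HepG2 cells treated with test compounds at 37 C; each time-point value comes from one kinetic series spanning 0, 8, 16, 24, 32 and 40 h.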

[13] = qHTS RealTime-Glo MT Cell Viability Assay in HepG2 cells - 32 hour (AID 1224877); further: nearly all actives have a fitted effect of over 55% in size
Method in brief: as §1

[14] = A CellTox Green Cytotoxicity Assay to monitor cytotoxicity in HepG2 cells - 24 hour (AID 1224878); further: nearly all actives have a fitted effect of over 45% in size; further: potency means the concentration at half of the fitted maximal effect
Method in brief: as §6

[15] = A CellTox Green Cytotoxicity Assay to monitor cytotoxicity in HepG2 cells - 40 hour (AID 1224879); further: nearly all actives have a fitted effect of over 40% in size
Method in brief: as §6

[16] = qHTS RealTime-Glo MT Cell Viability Assay in HEK293 cells - 0 hour (AID 1224880); further: nearly all actives have a fitted effect of over 45% in size; further: potency means the concentration at half of the fitted maximal effect
Method in brief: as §5

[17] = A CellTox Green Cytotoxicity Assay to monitor cytotoxicity in HEK293 cells - 32 hour (AID 1224881); further: nearly all actives have a fitted effect of over 40% in size
Method in brief: as §3

[18] = qHTS assay to identify small molecule antagonists of the estrogen related receptor (ERR) signaling pathway from Tox21 library (AID 1224848); further: nearly all actives have a fitted effect of over 50% in size; further: potency means the concentration at half of the fitted maximal effect
Method in brief: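 ERR cell line, 2,000 cells/well. 6 h settle, then compound (DMSO) added; 18 h at 37 C; ONE-Glo luminescence after 30 min RT.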

[19] = qHTS assay to identify small molecule agonists of the estrogen related receptor (ERR) signaling pathway from Tox21 library (AID 1224849; calls by dose curve; further: nearly all actives have a fitted effect of over 15% in size); conditions: ERR reporter cell line, ONE-Glo luciferase, 18 h; at 92.4 µM (top of the series) unless noted
Method in brief: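 Luciferase activity in ERR pathway reporter cells served as the agonist readout; exposure lasted 18 h at 37 C, with ONE-Glo detection after 30 min at room temperature.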

| Structure (SMILES) | Potency [1] | outcome [2] | Potency [3] | Potency [4] | Potency [5] | Potency [6] | Potency [7] | Potency [8] | Potency [9] | max response [10] | Potency [11] | Potency [12] | Potency [13] | Potency [14] | Potency [15] | Potency [16] | Potency [17] | Potency [18] | activity change, positive = activation [19] |
| --- | --- | --- | --- | --- | --- | --- | --- | --- | --- | --- | --- | --- | --- | --- | --- | --- | --- | --- | --- |
| CCCC(O)C(O)CO (configuration not stated) | inactive | inactive | inactive | inactive | inactive | inactive | inactive | inactive | inactive | 4.32% (inactive) | inactive | inactive | inactive | inactive | inactive | inactive | inactive | – | – |
| COc1ccc(C#N)cc1 | inactive | inactive | inactive | inactive | inactive | – | inactive | inactive | inactive | -13.1% (inactive) | inactive | inactive | inactive | inactive | inactive | inactive | inactive | – | – |
| CC(C)OC(=O)c1cc(C(=O)OC(C)C)cc([N+](=O)[O-])c1 | inactive | inactive | inactive | – | inactive | inactive | – | – | inactive | – | – | inactive | inactive | – | inactive | inactive | – | inactive | -0.42% (inactive) |
| Cc1nc(Nc2ncc(C(=O)Nc3c(C)cccc3Cl)s2)cc(N2CCN(CCO)CC2)n1 | 55.2 µM (active) | inactive | – | 30.1 µM (active) | inactive | – | inactive | – | inactive | – | inactive | – | – | 26.8 µM (active) | – | 26.8 µM (active) | inactive | 8.41 µM (active) | -44.6% [at 42.5 µM] (inactive) |
